Targets with a hit are over-represented here; the source holds about 7,900 in all. About 0.6% of all pairs of compound and target were hits. A number with no mark means an inactive call.
Compound: C#Cc1cccc(Nc2ncnc3cc(OCCOC)c(OCCOC)cc23)c1 [erlotinib]
Assay: log2 fold change, soluble protein after heating vs DMSO (PISA); higher = thermal stabilisation; K562 cells, 10 uM, 30 min; active = over 0.2 and 3.5 SD of the protein, either way, in both replicates (recomputed)
How it was run: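 For each measurement, 10 μM compound was applied for 30 min to K562 cells at 2×10^6 cells/mL. Aliquots were heated for 3 min across 48°C-58°C, pooled, and extracted in PBS with 0.5% NP-40 at 4°C; the supernatant after 21,000xg for 90 min was soluble protein. This was quantified by TMTpro 16plex LC-MS/MS with channel sums equalised, and thermal stability was reported relative to control samples from duplicates, on a log2 fold-change scale.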

Chain of UniProt Q9BSF4 (Q9BSF4 whole entry, looked up): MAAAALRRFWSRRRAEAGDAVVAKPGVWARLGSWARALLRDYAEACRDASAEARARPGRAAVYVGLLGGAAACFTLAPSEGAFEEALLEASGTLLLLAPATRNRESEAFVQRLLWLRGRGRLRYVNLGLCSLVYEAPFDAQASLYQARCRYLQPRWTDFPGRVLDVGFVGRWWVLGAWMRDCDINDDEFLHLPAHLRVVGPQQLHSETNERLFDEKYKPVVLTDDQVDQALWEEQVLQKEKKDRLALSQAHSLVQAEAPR
Chain of UniProt Q96BZ9 (Q96BZ9 whole entry, looked up): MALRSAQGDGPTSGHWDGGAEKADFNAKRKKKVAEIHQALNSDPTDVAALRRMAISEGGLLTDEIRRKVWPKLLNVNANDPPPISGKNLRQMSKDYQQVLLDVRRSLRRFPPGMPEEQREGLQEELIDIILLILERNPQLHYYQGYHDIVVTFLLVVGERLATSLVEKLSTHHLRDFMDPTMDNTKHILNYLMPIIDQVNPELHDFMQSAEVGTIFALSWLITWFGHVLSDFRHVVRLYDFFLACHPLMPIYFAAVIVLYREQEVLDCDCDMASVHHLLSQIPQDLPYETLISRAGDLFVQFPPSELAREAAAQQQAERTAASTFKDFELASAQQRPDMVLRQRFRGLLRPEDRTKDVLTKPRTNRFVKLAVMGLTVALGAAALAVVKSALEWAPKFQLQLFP
Chain of UniProt Q969X1 (Q969X1 whole entry, looked up): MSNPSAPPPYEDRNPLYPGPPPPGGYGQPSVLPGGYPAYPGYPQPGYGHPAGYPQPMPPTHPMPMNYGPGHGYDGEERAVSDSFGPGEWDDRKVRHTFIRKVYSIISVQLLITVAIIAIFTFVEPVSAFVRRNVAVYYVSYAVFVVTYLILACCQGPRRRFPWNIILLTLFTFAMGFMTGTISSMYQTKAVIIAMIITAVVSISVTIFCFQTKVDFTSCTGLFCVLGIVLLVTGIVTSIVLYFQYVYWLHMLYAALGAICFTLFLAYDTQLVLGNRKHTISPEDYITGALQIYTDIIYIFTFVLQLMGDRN
Chain of UniProt P50225 (P50225 whole entry, looked up): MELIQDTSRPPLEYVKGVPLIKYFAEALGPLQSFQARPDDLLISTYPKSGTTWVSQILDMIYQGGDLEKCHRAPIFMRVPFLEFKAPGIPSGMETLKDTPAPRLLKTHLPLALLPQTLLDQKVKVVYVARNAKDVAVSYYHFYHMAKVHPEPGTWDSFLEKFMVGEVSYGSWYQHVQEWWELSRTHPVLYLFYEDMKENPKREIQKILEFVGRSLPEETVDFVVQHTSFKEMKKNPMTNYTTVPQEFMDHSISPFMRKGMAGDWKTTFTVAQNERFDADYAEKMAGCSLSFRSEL
Chain of UniProt Q9H2K8 (Q9H2K8 whole entry, looked up): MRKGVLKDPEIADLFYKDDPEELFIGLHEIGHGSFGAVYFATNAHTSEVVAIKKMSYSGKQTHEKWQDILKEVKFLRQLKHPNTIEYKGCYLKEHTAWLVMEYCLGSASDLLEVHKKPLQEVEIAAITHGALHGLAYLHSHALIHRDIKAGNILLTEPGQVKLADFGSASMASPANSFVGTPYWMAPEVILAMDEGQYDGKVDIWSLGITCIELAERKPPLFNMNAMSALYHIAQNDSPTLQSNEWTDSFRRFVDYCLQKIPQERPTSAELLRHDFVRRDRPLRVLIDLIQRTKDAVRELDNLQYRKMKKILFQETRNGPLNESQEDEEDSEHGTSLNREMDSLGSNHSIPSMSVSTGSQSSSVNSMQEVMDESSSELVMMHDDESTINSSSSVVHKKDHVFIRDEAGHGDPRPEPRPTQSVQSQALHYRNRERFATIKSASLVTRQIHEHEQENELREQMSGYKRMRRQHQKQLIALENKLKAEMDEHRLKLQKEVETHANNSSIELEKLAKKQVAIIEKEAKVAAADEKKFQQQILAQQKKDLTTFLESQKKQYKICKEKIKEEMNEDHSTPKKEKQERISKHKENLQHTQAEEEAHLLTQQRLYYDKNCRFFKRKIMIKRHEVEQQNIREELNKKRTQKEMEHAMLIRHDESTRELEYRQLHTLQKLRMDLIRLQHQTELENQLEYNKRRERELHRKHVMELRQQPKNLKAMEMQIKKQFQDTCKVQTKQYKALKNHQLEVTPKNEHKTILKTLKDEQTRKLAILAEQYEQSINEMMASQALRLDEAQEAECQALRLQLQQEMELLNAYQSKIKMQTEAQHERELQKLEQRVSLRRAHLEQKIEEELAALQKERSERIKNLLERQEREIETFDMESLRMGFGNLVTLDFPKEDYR
Chain of UniProt Q13247 (Q13247 whole entry, looked up): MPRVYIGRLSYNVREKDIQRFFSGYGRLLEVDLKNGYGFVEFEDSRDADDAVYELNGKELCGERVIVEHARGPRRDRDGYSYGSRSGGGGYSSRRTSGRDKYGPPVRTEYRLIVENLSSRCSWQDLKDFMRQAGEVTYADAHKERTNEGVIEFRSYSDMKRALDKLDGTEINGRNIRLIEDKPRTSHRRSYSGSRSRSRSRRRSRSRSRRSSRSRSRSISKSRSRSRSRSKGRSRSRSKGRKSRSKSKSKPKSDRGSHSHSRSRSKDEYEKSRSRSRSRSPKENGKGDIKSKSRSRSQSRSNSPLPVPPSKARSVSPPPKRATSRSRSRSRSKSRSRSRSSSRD
Chain of UniProt P05455 (P05455 whole entry, looked up): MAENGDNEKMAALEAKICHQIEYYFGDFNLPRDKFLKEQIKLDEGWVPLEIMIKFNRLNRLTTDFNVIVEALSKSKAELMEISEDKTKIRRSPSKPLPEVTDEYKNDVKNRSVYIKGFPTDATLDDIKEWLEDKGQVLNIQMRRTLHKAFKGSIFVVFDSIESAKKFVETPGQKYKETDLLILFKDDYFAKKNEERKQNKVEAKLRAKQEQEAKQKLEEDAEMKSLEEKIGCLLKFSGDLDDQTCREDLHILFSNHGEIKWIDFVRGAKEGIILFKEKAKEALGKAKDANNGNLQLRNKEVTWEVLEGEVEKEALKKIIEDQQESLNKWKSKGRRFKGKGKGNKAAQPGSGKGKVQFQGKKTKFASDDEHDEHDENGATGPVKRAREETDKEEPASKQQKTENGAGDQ
Chain of UniProt Q9Y5J6 (Q9Y5J6 whole entry, looked up): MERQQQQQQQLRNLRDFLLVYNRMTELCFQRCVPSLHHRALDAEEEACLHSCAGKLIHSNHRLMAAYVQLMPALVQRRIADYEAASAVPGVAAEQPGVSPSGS
Chain of UniProt Q8N1F8 (Q8N1F8 whole entry, looked up): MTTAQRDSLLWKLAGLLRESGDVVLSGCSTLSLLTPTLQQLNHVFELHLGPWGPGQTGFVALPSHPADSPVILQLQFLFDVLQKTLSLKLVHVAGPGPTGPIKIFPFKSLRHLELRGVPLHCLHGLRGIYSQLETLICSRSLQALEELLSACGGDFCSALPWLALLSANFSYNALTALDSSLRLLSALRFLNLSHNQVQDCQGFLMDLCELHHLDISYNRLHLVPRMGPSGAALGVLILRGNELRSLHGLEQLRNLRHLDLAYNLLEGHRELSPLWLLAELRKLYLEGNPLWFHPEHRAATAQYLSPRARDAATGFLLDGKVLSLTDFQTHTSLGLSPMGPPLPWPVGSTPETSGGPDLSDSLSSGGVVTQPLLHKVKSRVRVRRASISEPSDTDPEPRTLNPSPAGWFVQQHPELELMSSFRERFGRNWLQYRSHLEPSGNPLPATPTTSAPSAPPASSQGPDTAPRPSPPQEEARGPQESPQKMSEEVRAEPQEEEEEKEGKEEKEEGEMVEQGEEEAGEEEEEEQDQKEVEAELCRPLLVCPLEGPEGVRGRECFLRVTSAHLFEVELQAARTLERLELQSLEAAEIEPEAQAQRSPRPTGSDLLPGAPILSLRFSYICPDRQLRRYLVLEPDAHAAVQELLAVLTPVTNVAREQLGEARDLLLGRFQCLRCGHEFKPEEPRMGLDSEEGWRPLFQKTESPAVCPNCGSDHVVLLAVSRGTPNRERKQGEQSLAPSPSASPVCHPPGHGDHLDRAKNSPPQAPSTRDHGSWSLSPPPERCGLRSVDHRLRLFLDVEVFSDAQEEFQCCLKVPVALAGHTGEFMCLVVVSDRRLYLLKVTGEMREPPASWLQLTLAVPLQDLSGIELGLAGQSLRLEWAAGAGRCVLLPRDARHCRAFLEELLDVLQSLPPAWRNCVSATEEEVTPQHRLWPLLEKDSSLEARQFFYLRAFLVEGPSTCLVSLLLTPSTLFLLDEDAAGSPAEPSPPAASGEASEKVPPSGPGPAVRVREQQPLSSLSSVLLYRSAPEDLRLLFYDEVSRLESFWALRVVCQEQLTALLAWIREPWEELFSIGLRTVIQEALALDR
Chain of UniProt Q969S0 (Q969S0 whole entry, looked up): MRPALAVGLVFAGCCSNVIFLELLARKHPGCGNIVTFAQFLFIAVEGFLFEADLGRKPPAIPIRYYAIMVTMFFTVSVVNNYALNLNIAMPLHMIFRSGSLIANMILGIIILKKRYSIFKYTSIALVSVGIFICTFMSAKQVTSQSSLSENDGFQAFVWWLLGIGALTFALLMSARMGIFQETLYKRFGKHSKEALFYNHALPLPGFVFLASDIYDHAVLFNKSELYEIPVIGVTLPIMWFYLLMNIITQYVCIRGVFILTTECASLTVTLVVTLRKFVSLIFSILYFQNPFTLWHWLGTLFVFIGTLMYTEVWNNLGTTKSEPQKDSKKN
Chain of UniProt Q96DI7 (Q96DI7 whole entry, looked up): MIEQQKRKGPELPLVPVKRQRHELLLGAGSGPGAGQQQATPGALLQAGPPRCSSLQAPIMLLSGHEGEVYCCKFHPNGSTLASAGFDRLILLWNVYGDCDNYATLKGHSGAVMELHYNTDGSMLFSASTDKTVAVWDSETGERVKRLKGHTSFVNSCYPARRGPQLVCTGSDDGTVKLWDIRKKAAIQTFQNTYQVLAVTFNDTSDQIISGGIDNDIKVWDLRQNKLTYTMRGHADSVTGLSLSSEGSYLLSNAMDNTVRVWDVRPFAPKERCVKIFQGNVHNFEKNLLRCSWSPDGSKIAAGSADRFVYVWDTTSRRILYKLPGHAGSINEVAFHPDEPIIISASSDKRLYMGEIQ
Chain of UniProt Q8N5G0 (Q8N5G0 whole entry, looked up): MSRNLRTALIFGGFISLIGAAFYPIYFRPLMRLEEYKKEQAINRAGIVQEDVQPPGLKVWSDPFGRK

| Target | log2 fold change |
| --- | --- |
| STK38 (UniProt Q15208) | 0.039 |
| TBC1D24 (UniProt Q9ULP9) | 0.038 |
| SMARCA4 (UniProt P51532) | 0.02 |
| TAOK3 (UniProt Q9H2K8) | -0.017 |
| SP100 isoform 4 (UniProt P23497) | 0.011 |
| SLC35B4 (UniProt Q969S0) | -0.055 |
| TBRG4 (UniProt Q969Z0) | 0.072 |
| TIMM10B (UniProt Q9Y5J6) | 0.299 |
| SMIM20 isoform 2 (UniProt Q8N5G0) | -0.039 |
| SPTBN4 (UniProt Q9H254) | 0.29 |
| TGFBI (UniProt Q15582) | 0.003 |
| STARD3NL (UniProt O95772) | 0.004 |
| TJP1 (UniProt Q07157) | 0.095 |
| TANGO6 (UniProt Q9C0B7) | 0.208 |
| TANK (UniProt Q92844) | -0.019 |
| SRC isoform 2 (UniProt P12931) | -0.014 |
| SUOX (UniProt P51687) | 0.044 |
| SNRNP40 (UniProt Q96DI7) | -0.048 |
| SNX11 (UniProt Q9Y5W9) | 0.034 |

| Target | log2 fold change |
| --- | --- |
| TIMM13 (UniProt Q9Y5L4) | 0.018 |
| TATDN2 (UniProt Q93075) | 0.071 |
| SRSF9 (UniProt Q13242) | -0.084 |
| SLC35F6 (UniProt Q8N357) | 0.12 |
| SMCHD1 (UniProt A6NHR9) | 0.006 |
| SP3 (UniProt Q02447) | 0.034 |
| TBC1D20 isoform 3 (UniProt Q96BZ9) | 0.022 |
| SYK (UniProt P43405) | 0.06 |
| TIMM29 (UniProt Q9BSF4) | 0.028 |
| SMARCE1 (UniProt Q969G3) | 0.101 |
| SRSF6 (UniProt Q13247) | 0.084 |
| SRSF4 (UniProt Q08170) | -0.054 |
| SULT1A1 (UniProt P50225) | -0.003 |
| SLC27A4 (UniProt Q6P1M0) | 0.039 |
| SSB (UniProt P05455) | -0.05 |
| TLK2 isoform 2 (UniProt Q86UE8) | 0 |
| TMBIM1 (UniProt Q969X1) | 0.092 |
| STK11IP (UniProt Q8N1F8) | 0.025 |

Source: the supplement of paper PMC10849652
